# D2 ag-1: D2 dopamine receptor (human) agonism; activation, % at 2 µM; P14416; HEK293 T-REx D2 cells, calcium flux agonist mode; 340,000 tested, 0.53% active; AID 485358;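 active = activation over 3 SD above normal in the single-dose calcium agonist read, cut at about 30% in these data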; also: 0% is about no effect
#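 In this primary screen, compounds producing a positive calcium signal within 180 s of addition to tetracycline-induced, force-coupled HEK293 Trex D2 cells are flagged; cells are dye-loaded with a no-wash calcium kit beforehand.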
# D2 PAM-1: human D2 receptor positive allosteric modulation | potentiation, % (concentration not given with the values) | AID 624464 | DiscoveRx D2 beta-arrestin cells, luminescence, 90 min; 100% = 57 uM dopamine signal | P14416 | 360,000 tested, 0.23% active; in the data active = potentiation above about 50%; inconclusive = mostly about 30% to 49%
#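 PathHunter D2 cells, attached overnight at 37 deg C, received compound in DMSO plus dopamine at EC20 (50 nM final) for 90 min at 37 deg C. Beta-arrestin recruitment was read as luminescence after 1 h with detection reagent at ambient temperature.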
# D2 antag: antagonizes the human D2 dopamine receptor | P14416 | HEK293 TREx D2 cells, calcium flux, dopamine EC80 | inhibition, % at 10 µM | 340,000 tested, 2% active | AID 485344; in the data active = inhibition above about 30%; inactive = below that, where a call was filed; also: 0% is about no effect
#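 Compounds are added to dye-loaded, induced HEK293 T-REx cells coupled to calcium release via D2; after a 3 min kinetic read an EC80 dopamine stimulus is given and fluorescence is recorded for 3 more min.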
# D2 PAM-2: positively modulates the human D2 dopamine receptor allosterically. P14416. HEK293 T-REx D2, calcium flux, EC20 dopamine potentiation. potentiation, % at 10 µM. 340,000 tested, 0.34% active;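 active = potentiation over 3 SD above the plate norm, cut at about 30% in these data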; also: 0% is about no effect
#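 Using a no-wash calcium dye in inducible, force-coupled HEK293 Trex cells expressing D2, we tracked fluorescence each second for 180 s after compound, then for 180 s after EC20 dopamine to detect augmented signalling.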
# D2 ag-2: activates the human D2 dopamine receptor; activation, % (test concentration not listed); P14416; DiscoveRx PathHunter D2 beta-arrestin, luminescence, 90 min; 100% = 57 uM dopamine signal; 360,000 tested, 0.084% active; in the data active = activation above about 40%; inconclusive = between about 15% and that limit
#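 DiscoveRx PathHunter D2 beta-arrestin cells (2,100/well) attached overnight, then compound-stimulated 90 min at 37 C in HBSS/10 mM HEPES/0.1% Tween-20 buffer; beta-galactosidase complementation read by luminescence after 1 h at ambient temperature. Dopamine 57 uM final (EC100) as control.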
# D3 arrestin ag: activates human D3 dopamine receptor beta-arrestin recruitment. shares compounds with D2 ag-1. Potency, µM (series often up to 76.9 µM), inactives show top-dose activation, actives largely listed as activators. 2,300 tested, 4% active. DiscoveRx D3 beta-arrestin cells, luminescence, 90 min;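 also: potency is read from the fitted curve at half-maximal effect; 100% = dopamine control response; nearly all actives have a fitted effect of over 70% in size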
# Target sequence (P35462 whole entry, looked up): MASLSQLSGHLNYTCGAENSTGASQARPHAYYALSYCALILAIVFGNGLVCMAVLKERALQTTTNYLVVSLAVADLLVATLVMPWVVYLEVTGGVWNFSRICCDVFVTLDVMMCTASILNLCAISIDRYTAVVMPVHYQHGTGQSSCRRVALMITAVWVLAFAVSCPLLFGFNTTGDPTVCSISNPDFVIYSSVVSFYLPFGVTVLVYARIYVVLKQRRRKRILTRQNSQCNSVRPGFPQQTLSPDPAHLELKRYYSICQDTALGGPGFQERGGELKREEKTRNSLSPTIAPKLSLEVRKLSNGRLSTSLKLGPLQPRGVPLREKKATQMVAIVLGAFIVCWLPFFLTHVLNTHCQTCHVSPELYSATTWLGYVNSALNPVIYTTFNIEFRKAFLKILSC
# D2 ag-3: D2 receptor agonism, beta-arrestin counterscreen | shares compounds with D2 ag-1 | DiscoveRx PathHunter D2 beta-arrestin, luminescence, 90 min; response scale: percent relative to full dopamine signal | Potency, µM (top dose mostly 76.9 µM), for inactives: at the top dose activation, most hits filed as activators | 2,300 tested, 5.9% active; also: potency is read from the fitted curve at half-maximal effect; % of control where 0% means no effect; nearly all actives have a fitted effect of over 70% in size
# * = called active by the depositor; ? = inconclusive; / = no result shown. Most compounds without a hit are left out; they make up all but 2.4% or so of the library. Unless noted, calls follow the shape of the dose curve; as a rule, active = well fitted activation curve with a large enough effect; inconclusive = small, poorly fitted or top-dose-only effect; inactive = flat fitted curve, though single readings scatter.
SMILES,D2 ag-1,D2 PAM-1,D2 antag,D2 PAM-2,D2 ag-2,D3 arrestin ag,D2 ag-3
COC(=O)c1ccccc1NC(=O)C1=C(C)C(=O)OC12CCC(C)CC2 (configuration not stated),0,/,/,-1,/,/,/
COc1cc(C(=O)NCC(=O)NNC(=O)C2COc3ccccc3O2)cc(OC)c1OC (configuration not stated),/,-4,/,-13,-2,/,/
Cc1cc(F)ccc1-c1cc(C(=O)NC2CCCCC2)[nH]n1,/,-16,/,/,-3,/,/
COc1ccc(-c2nc(C)c(CCNC(=O)C(=O)Nc3ccccc3F)s2)cc1,0,/,/,-3,/,/,/
O=C(N1CCN(c2ccccc2)CC1)C12CC3CC(CC(C3)C1)C2,80*,-2,72*,-30,7,22%,21%
CCC(=O)NNc1ncnc2c1cnn2C,0,-8,48*,-2,-6,-6%,-6%
COc1cccc(NC(=O)CCN2CCN(c3ccccc3F)CC2)c1,76*,-8,77*,-24,?,?,?
Cn1nnnc1Sc1ncnc2scc(-c3cccs3)c12,0,/,-6,31*,/,-1%,-2%
CCCCNC(=O)[C@@H]1CC=C[C@@H]2CCN(C3CC3)C(=O)[C@@H]21,/,2,/,/,-7,/,/
CCN1CCN(C(=O)c2ccc3c(c2)N(Cc2ccc(Cl)cc2)C(=O)c2ccccc2S3(=O)=O)CC1,/,/,/,-23,/,/,/
CC(=O)c1cccc(OCC(O)CN2CCN(C(=O)c3ccco3)CC2)c1 (configuration not stated),/,2,/,/,?,18%,?
Cc1ccccc1NC(=O)COc1coc(CN2CCN(c3ccccc3)CC2)cc1=O,55*,6,9,-15,?,14%,29%
NC(=O)C1CCN(C(=O)c2ccccc2NC(=O)c2nsc3ccccc23)CC1,0,/,/,/,/,/,/
COc1cc(NC(=O)C2CCCN(c3ncnc4c3nc3n4CCCCC3)C2)cc(OC)c1OC (configuration not stated),39*,18,-10,-3,4,5%,-3%
O=C(Nc1ccccc1C(F)(F)F)N1CCN(c2ccccn2)CC1,50*,-1,19,-16,-5,0%,5%
O=C(N/N=C/c1cc(Br)cs1)c1c[nH]c2ccccc12,0,-14,2,4,-11,/,/
COc1ccc(C2c3ccc4ccccc4c3Oc3ncn(CCCO)c(=N)c32)cc1OC (configuration not stated),/,-4,/,/,-1,2%,4%
COC(=O)[C@@H](N)Cc1ccc(O)c(O)c1,74*,-6,81*,-21,-8,?,21%
O=C(c1ccccc1)N1CCN(Cc2cccc(Oc3ccccc3)c2)CC1,49*,-6,-1,-31,1,8%,6%
CCN(CCNC(=O)c1ccc(CSc2nc3ccncc3[nH]2)cc1)c1ccccc1,/,-6,/,/,0,/,/
COc1ccccc1N1CCN(CC(O)COc2ccc3c(c2)OCO3)CC1 (configuration not stated),0,-10,1,12,-5,/,/
Cc1ncsc1CCOC(=O)c1ccc(N2CCOCC2)c([N+](=O)[O-])c1,2,-8,28,15,1,?,?
O=C(c1ccc(Cl)c(S(=O)(=O)N2CCCCC2)c1)N1CCCC(C(F)(F)F)C1 (configuration not stated),0,-1,22,-6,3,0%,0%
C/C=C(\C)CN1CCN(c2ccccc2)CC1,79*,-10,75*,-21,13,2%,25%
Cc1ccc(Nc2nc(N)nc(COC(=O)C3=COCCO3)n2)cc1,0,-4,-14,-4,-3,/,/

# Screening results (PubChem BioAssay)
